# Source: PubChem
# Rows were chosen to be rich in hits. Some 11% of all compounds tested hit in one or more screens of this group.
# USP17 inh: human USP17-like deubiquitinase inhibition; A8MUK1; purified USP17, Ub-rhodamine cleavage fluorescence, 3 h; inhibition, % at 50 µM; 47,000 compounds, 6.5% hits
# Target sequence (A8MUK1 whole entry, looked up): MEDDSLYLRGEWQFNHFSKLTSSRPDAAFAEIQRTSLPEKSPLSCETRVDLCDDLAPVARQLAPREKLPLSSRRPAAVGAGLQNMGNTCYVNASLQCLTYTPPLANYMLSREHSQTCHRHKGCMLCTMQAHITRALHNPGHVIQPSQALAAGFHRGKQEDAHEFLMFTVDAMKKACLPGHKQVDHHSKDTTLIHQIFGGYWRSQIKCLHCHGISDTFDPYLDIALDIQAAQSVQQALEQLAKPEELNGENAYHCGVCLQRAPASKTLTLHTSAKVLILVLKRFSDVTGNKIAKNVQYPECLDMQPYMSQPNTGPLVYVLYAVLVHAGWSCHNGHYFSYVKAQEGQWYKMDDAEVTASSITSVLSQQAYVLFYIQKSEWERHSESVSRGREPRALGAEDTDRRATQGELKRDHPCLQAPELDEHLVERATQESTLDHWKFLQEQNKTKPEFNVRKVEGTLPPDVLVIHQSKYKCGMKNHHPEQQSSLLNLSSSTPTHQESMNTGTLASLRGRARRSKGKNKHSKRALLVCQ
# USP28 block: inhibitors of human USP28 deubiquitinase | Q96RU2 | purified USP28, Ub-rhodamine cleavage fluorescence, 30 min | inhibition, % at 25 µM | 47,000 compounds, 3% hits
# USP30 block: human USP30 deubiquitinase inhibition; Q70CQ3; purified USP30, Ub-rhodamine cleavage fluorescence; inhibition, % at 25 µM; 47,000 compounds, 5.3% hits; AID 1645860
# Hits are given with their value; 0 = inactive; - = no result given. Cut-off read from the data, not from the text of the source: active = inhibition above about 30%; inactive = the rest.
SMILES,USP17 inh,USP28 block,USP30 block
O=C(CSc1ncnc2ccccc12)Nc1ccccc1C(=O)c1ccccc1,0,0,0
COc1ccccc1NC(=O)c1cc(S(=O)(=O)N2CCCCC2)c(C)n1C,0,0,0
O=c1[nH]c(CSc2ccc(Br)cc2)nc2ccccc12,0,0,0
CNC(=O)C1CCCN(S(=O)(=O)N2CCCC2)C1 (configuration not stated),0,0,0
Cc1ccc(C(=O)N[C@@H](C)c2nnc3ccccn23)cc1,0,0,0
O=S(=O)(N1CCCC1)N1C2CCC(C2)[C@H]1COc1ccc(F)cc1 (some centres not stated),0,0,0
O=C(COC(=O)[C@@H]1CCCN1S(=O)(=O)c1ccc(Cl)cc1)Nc1ccccc1,0,0,0
CCOc1cc2[nH]c(=O)n(CC3CCC(C(=O)NCCc4c[nH]c5ccccc45)CC3)c(=O)c2cc1OCC (configuration not stated),0,0,37
COc1ccc(OCC(=O)NCc2csc(-c3ccccc3)n2)cc1,0,0,0
CSc1cccc(NC2c3ccccc3C(=O)N2c2ccccc2C)c1 (configuration not stated),0,43.8,0
CC1CCC(NC(=O)C2CCN(S(=O)(=O)c3ccc4c(c3)OCCCO4)CC2)CC1 (configuration not stated),0,0,0
O=C(NCc1cccnc1)c1cc(N2CCCC2)n2nccc2n1,0,0,0
COc1ccc(C(=O)N(c2ccc(F)cc2)c2nc3ccccc3s2)cc1OC,0,0,48.4
Cn1cc(C(=O)N2CCN(c3ccc(F)cc3)CC2)nn1,0,0,0
CCCCNC(=O)c1cc2c(=O)n3ccccc3nc2n1CCCOC,0,0,0
Cc1ccc(OCCCOc2cccc3ccc(C)nc23)c([N+](=O)[O-])c1,0,0,0
Cc1ccc(-n2ncc3c2ncn2nc(-c4cccnc4)nc32)cc1C,0,0,0
Cc1c(S(=O)(=O)N2CCCC2)cc(C(=O)Nc2ccccc2)n1C,45.6,0,0
COc1ccccc1NC(=O)CSc1nnc(-c2cc3ccccc3n2C)o1,0,0,0
CN1C(=O)c2cc(NC(=O)c3ccncc3)ccc2N2CCN=C12,0,0,0
Cc1nnc2ccc(-c3ccc(NS(=O)(=O)c4ccccc4F)cc3)nn12,42.7,0,0
CSc1cccc(NC(=O)c2ccc3nncn3c2)c1,0,0,0
C=CC[C@H]1OC(=O)CCNC(=O)[C@H](C)N(C)C(=O)[C@H](C(C)CC)N(C)C(=O)[C@H]([C@@H](C)CC)NC(=O)[C@@H]2[C@@H](C)CCN2C1=O (some centres not stated),0,0,0
CCNC(=O)NC1CCN(c2nc3cccnc3n(Cc3ccccc3)c2=O)CC1,0,0,0
Cc1ccc(Cl)cc1NC(=O)c1ccc(N(C)C)cc1,0,0,0
SMILES,USP17 inh,USP28 block,USP30 block
Cc1ccc2nc3c(cc(C(=O)Nc4ccc5c(c4)OCO5)n3Cc3ccccc3)c(=O)n2c1,0,0,0
Cc1ccc(CNC(=O)COC(=O)c2cc(-c3ccccc3Cl)nc3ccccc23)cc1,0,0,0
Cn1ccnc1CN1CCC(c2ccnc(Nc3cc(F)ccn3)n2)C1 (configuration not stated),0,0,0
COCCCNC(=O)c1ccc(-c2ccc(N3CCCCC3)nc2)cc1,0,0,0
Cc1cc(Cl)ccc1NC(=O)c1ccc(N2CCOCC2)c([N+](=O)[O-])c1,0,0,0
COc1ccc(-c2nn(-c3ccccc3)c3[nH]c(=O)c(CNCc4cccs4)cc23)cc1OC,0,0,0
COc1cc(OC)c(Nc2nc(Cc3ccccc3)nc3sc(C)c(C)c23)cc1Cl,0,0,0
N#Cc1cccc(NC(=O)N2CCC(CCOc3ccccc3)CC2)c1,0,0,33
O=C(NCc1ccc(Cl)cc1)NCc1cnn2ccccc12,0,0,39.0
COc1ccc2nc(Nc3ncc4c(n3)CCCC4=O)nc(C)c2c1,38,0,52
CCn1c(=O)c2ccccc2n(Cc2nc(-c3ccccc3)no2)c1=O,0,0,0
Cn1c(=O)c2c(nc3n(CCCCO)c(-c4ccccc4)cn23)n(C)c1=O,0,0,0
NS(=O)(=O)c1ccc(CCNC(=O)CSc2nc3ccccc3c(=O)n2CCC(=O)N2CCN(c3ccccc3)CC2)cc1,0,0,0
COc1cc(NC(=O)c2ccccc2)c(OC)cc1NC(=O)CCC(=O)N(c1ccccc1)c1ccccc1,62.5,0,58.3
CCCSc1nc(SCC(=O)c2ccccc2)c2c3c(sc2n1)COC(C)(C)C3,0,0,0
COC(=O)c1cc(NC(=O)/C=C/c2ccc(Cl)cc2)ccc1N1CCOCC1,0,49.9,0
Cc1cccc(C(=O)NCC(=O)N2CCN(c3ccc(Cl)cc3)CC2)c1,33,0,41
COC(=O)Cc1nc(NC(=O)c2ccc(OC)cc2)sc1C,0,0,0
CCN(CCCNS(=O)(=O)c1ccc2c(c1)CCCC(=O)N2)c1ccccc1,0,0,0
Cc1nc(N2CCOCC2)ncc1-c1cc(=O)[nH]c(NCCc2ccccc2)n1,0,0,34
CC1(C)[C@H](Cc2cc(COc3ccccc3)on2)C[C@@H]1N,0,0,0
CC(NC(=O)c1ccccc1)c1nc2ccccc2n1CC(=O)Nc1ccc2c(c1)OCO2 (configuration not stated),53.8,0,49.0
CCc1ccc(-n2ccc(=O)c(-c3nc(-c4ccncc4)no3)n2)cc1,39,-,-
CC(C)=CCC/C(C)=C/CC/C(C)=C/Cc1c(C)cc(O)cc1O,38.7,32.2,0
CC1OC(OCC2OC(Oc3c(-c4ccc(O)c(O)c4)oc4cc(O)cc(O)c4c3=O)C(O)C(O)C2O)C(O)C(O)C1O (configuration not stated),0,0,0
SMILES,USP17 inh,USP28 block,USP30 block
COc1ccc2nc(C(=O)NCc3ccccc3)cn2n1,0,0,0
CCn1c(SCC(=O)Nc2ccc(C)cc2)nnc1-c1cnccn1,0,0,0
COc1cc2c(cc1NS(=O)(=O)c1cccc(C(=O)OC(C)C(=O)N3CCCC3)c1)oc1ccccc12 (configuration not stated),0,0,0
CCc1ccc(NC(=O)Cn2c(=O)n(C)c(=O)c3nscc32)cc1,38.9,0,0
Cc1ccc(NC(=O)c2cc(-c3ccncc3)n[nH]2)cc1Cl,0,36,0
O=C1N(CC2CCCCC2)CCN1c1ccc2c(c1)CCC2,31,0,0
Clc1ncc(CN2CCc3ccccc3C2)s1,0,38,0
Cc1ccccc1CNC(=O)C1CCN(C(=O)c2cc(-c3ccccn3)n[nH]2)CC1,0,0,0
O=c1[nH]c2c(cc1CNc1ccc(Cl)cc1)c(-c1cccc(F)c1)nn2-c1ccccc1,37.7,0,0
CCc1nc2c(C#N)c(-c3ccc(Cl)cc3)ccn2n1,66,41,83
Cc1c(N2CCN(S(=O)(=O)c3ccc(CC(C)C)cc3)CC2)c(=O)n(C)c(=O)n1C,0,0,0
O=C(c1cc(-n2cnnn2)ccc1Cl)N1CCN(c2ccccn2)CC1,0,0,0
Cc1[nH]ncc1C(=O)N1CCCC(c2cccc(-n3ccnc3)n2)C1 (configuration not stated),0,0,0
COc1ccccc1CNC(=O)Cn1c(C)nc2onc(C)c2c1=O,0,0,34.8
c1ccc(-c2cc3nc(NCCc4ccncc4)ccn3n2)cc1,0,0,0
O=C(Nc1ccc2c(c1)OCCO2)N1CCC2(CC1)Nc1ccccc1-n1cccc12,0,0,0
COCCn1c(SCC(=O)Nc2ccccc2C(F)(F)F)nnc1-c1c[nH]c2ccccc12,0,0,0
Cc1nn(CC(=O)NCc2ccccc2F)c2ccccc12,51,0,0
